Several values for one entry are separate records, joined by “and”; a condition that tells them apart may be missing. Identical values can stand only once. Records with an inconclusive call do not appear. Values without a mark were called inactive. Activity calls are given as the source filed them. The call rests on the fitted dose curve; in most records, active means well fitted cell-killing curve with a large enough effect; inconclusive means small, poorly fitted or top-dose-only effect; inactive means flat fitted curve, though single readings scatter.
On the % scale 0 is the no-effect control and ±100 the full control effect; potency means the concentration at half of the fitted maximal effect.

This test can be described thus: Cellular viability qHTS for adrenocortical cancer (ACC) cell line SW-13 (AID 1963989). Further: nearly all actives have a fitted effect of over 65% in size.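 On activity (max response): cells grown in serum-free medium with ITS supplement.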 Conditions: SW-13 ACC cells viability, CellTiter-Glo, 48 h; activity (max response): hits give low values. In short, it runs like this: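 SW-13 cells in ITS-supplemented serum-free DMEM were plated overnight, then exposed for 48 h at 37C to compound titrations (up to 46 uM final). Viability was read by CellTiter-Glo luminescence; four-parameter logistic fits gave IC50 and efficacy.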
For orientation: In qHTS, concentration-response curves come from the screen itself.
On to `CCCCOc1cc(C(=O)OCCN(CC)CC)ccc1N`, for which the activity (max response) was -10.3%.
Same read-out and setting: next, `O=C(CCCl)NCCc1ccccc1`: -1.73%.
For the molecule `CC1(C)S[C@@H]2[C@H](NC(=O)Cc3ccccc3)C(=O)N2[C@H]1C(=O)O` (tested in a mixture with another compound), the activity (max response) was 7.44%.
Same read-out and setting: the result for `O=C1CC2(CCCC2)CC(=O)N1CCNCC1COc2ccccc2O1` (stereo not drawn) reads 6.61%.
Regarding `Clc1cc(Cl)cc(CNc2ncncc2-c2ccc3c(c2)OCO3)c1`, the Potency was 10 µM (active).
Still for that read-out and setting: the result for `COc1ccc(CCN2CCC(Nc3nc4ccccc4n3Cc3ccc(F)cc3)CC2)cc1` reads 20.6 µM (active).
As for `O=C(CO)[C@@H](O)[C@H](O)[C@@H](O)CO`, the activity (max response) is 0.0107%.
Still for that read-out and setting: next, `Cc1cc(O)cc2c1[C@]1(C)CC[C@H]3C(C)(C)CCC[C@]3(C)[C@H]1C2`: -14%; `NC(=O)c1ncn([C@@H]2O[C@H](CO)[C@@H](O)[C@H]2O)c1O`: 14.2% and 14.7% and 8.98%.
Still for that read-out and setting: the result for `O=C1OC(CN2CCOCC2)CN1/N=C/c1ccc([N+](=O)[O-])o1` (stereo not drawn) reads -3.41%; that for `CC[C@H](CC[C@@H](C)[C@H]1CC[C@H]2[C@@H]3CC=C4C[C@@H](O)CC[C@]4(C)[C@H]3CC[C@]12C)C(C)C`, -11%.
Regarding `CC(C)NCCCC1(C(N)=O)c2ccccc2-c2ccccc21`, the activity (max response) is 9.8%.
Regarding `CN(C)CCNC(=O)NC[C@H]1CC[C@@H]2[C@H](O1)c1cc(C(F)(F)F)ccc1N[C@H]2c1ccccc1`, the Potency was 0.251 µM (active).
